# MITF inh – inhibitors of MITF, primary screen, MITF inhibitor project, cell-based, luminescence | TRPM1 promoter luciferase, 24 h | actives 0.28% (n = 37,000) | AID 2240, 2010 | inhibition, % (no concentration beside the values); in the data active = inhibition above about 85%; inconclusive = no clear call, values can overlap the other calls; inactive = below about 68%;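 also: human melanocyte line stably carrying TRPM1 promoter luciferase reporter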
# NOMO-1 viab – NOMO-1 AML cell viability reduction, primary screen, STK33 inhibitor project, CellTiter-Glo luminescence. AID 2330, 2010. NOMO-1 AML viability, 72 h. actives 7.5% (n = 37,000). inhibition, % (concentration not given with the values); in the data active = inhibition above about 80%; inconclusive = no clear call, values can overlap the other calls
# Shh pathway inh – Hedgehog pathway signaling inhibitors, primary screen, luminescence, Shh-LIGHT2 cells, Gli-luciferase. Shh-LIGHT2 Gli-luciferase reporter, 30 h. inhibition, % (test concentration not listed). actives 2.1% (n = 22,000). AID 2313, 2010;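 active = mean inhibition across valid replicates above about 65%, limit read from the data; inconclusive = mean under the limit, yet half or more replicates past it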;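 also: pathway switched on by Shh-conditioned medium diluted 1 in 25 in low serum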
# A number is an active result; – = inactive; ? = inconclusive; · = not tested or not shown. A selection: hits, their analogues and other compounds. The true share with any hit is near 7.9%.
SMILES,MITF inh,NOMO-1 viab,Shh pathway inh
C[C@@H]1CN([C@@H](C)CO)C(=O)c2cccc(NC(=O)CCCCCC(=O)Nc3ccccc3N)c2O[C@H]1CN(C)Cc1ccccc1,–,122.2,·
CC(CCc1ccccc1)N=c1c([N+](=O)[O-])nn(-c2ccccc2)n1O (stereo not given),–,–,·
C=C1C(=O)O[C@H]2C1CCC(C)=C1C(=O)C=C(C)[C@@]12O (stereo not given in full),–,105.9,–
CS(=O)(=O)N(CC(=O)Nc1ccc(Cl)cc1)c1cccc([N+](=O)[O-])c1,–,–,·
C[C@@H]1CN([C@H](C)CO)C(=O)Cc2cc(NC(=O)Nc3ccc(C(F)(F)F)cc3)ccc2O[C@H]1CN(C)S(=O)(=O)c1ccc(F)cc1,–,–,–
C[C@H](CO)N1C[C@H](C)[C@H](CN(C)Cc2ccc(C(=O)Nc3ccccc3N)cc2)Oc2ccc(NS(=O)(=O)c3cccs3)cc2C1=O,–,109,·
C[C@H]1CN([C@@H](C)CO)C(=O)Cc2cc(NS(=O)(=O)c3ccc(F)cc3)ccc2O[C@@H]1CN(C)Cc1ccc(Cl)c(Cl)c1,–,–,–
C=C1C(=O)O[C@@H]2/C=C(\C)[C@H](OC(C)=O)C/C=C(/C)C[C@@H](OC(=O)/C(=C/CO)CO)C12 (stereo not given in full),–,107.8,?
COc1ccc(NC(=O)Nc2cccc3c2O[C@@H](CN(C)S(=O)(=O)c2ccc(F)cc2)[C@@H](C)CN([C@H](C)CO)C3=O)cc1,–,–,–
C[C@H]1CN([C@@H](C)CO)C(=O)Cc2cc(NC(=O)CCC(F)(F)F)ccc2O[C@H]1CN(C)Cc1ccc(Cl)c(Cl)c1,–,–,–
CCc1ccc(C(Nc2cc(C)ccn2)c2ccc3ccc(C)nc3c2O)cc1 (stereo not given),–,89.2,·
O=C(CCN1C(=O)c2ccccc2C1=O)Oc1c(-c2ccccc2)oc2ccccc2c1=O,–,–,·
O=C1c2ccccc2-[n+]2ccc3c([nH]c4ccccc43)c21,107.8,98.8,?
COc1ccc(C(Nc2cc(C)ccn2)c2ccc3ccc(C)nc3c2O)cc1 (stereo not given),–,98.9,·
Cc1ccc(-c2nc3ccccc3[nH]2)cc1NC(=O)COc1ccccc1[N+](=O)[O-],86,119,·
Cc1cccc(OCC(O)Cn2cnc3cc(C)c(C)cc32)c1 (stereo not given),–,–,·
CC1(C)CC[C@]2(C(=O)O)CC[C@]3(C)C(=CCC4[C@@]5(C)CC[C@H](O[C@@H]6OC[C@H](O)[C@H](O)[C@H]6O)[C@@](C)(CO)C5CC[C@]43C)C2C1 (stereo not given in full),–,120,79
C[C@@H]1CN([C@H](C)CO)C(=O)c2cccc(NC(=O)C3CCOCC3)c2O[C@@H]1CN(C)S(=O)(=O)c1ccc(F)cc1,–,–,–
O=C(Oc1ccc(S(=O)(=O)c2ccc(OC(=O)c3cccs3)cc2)cc1)c1cccs1,–,–,–
O=C(NCCCn1ccnc1)c1cc(-c2ccccn2)nc2ccc(Br)cc12,–,–,·
C[C@H](CO)N1C[C@H](C)[C@@H](CN(C)Cc2ccc(C(=O)O)cc2)Oc2c(NC(=O)C3CCCCC3)cccc2C1=O,–,–,–
C[C@H](CO)N1C[C@H](C)[C@H](CN(C)Cc2ccc(-c3ccccc3)cc2)Oc2c(NC(=O)Nc3ccccc3)cccc2C1=O,–,–,–
C[C@@H]1CN([C@H](C)CO)C(=O)c2cc(NC(=O)c3ccncc3)ccc2O[C@@H]1CN(C)S(=O)(=O)c1ccc(F)cc1,–,–,–
C=C1C(=O)O[C@@H]2/C=C(/C)CC/C=C(/C(=O)O)C[C@@H](OC(=O)/C(C)=C/C)C12 (stereo not given in full),–,–,–
C[C@H](CO)N1C[C@H](C)[C@@H](CN(C)C(=O)Nc2ccccc2)Oc2c(NC(=O)c3nc4ccccc4s3)cccc2C1=O,–,–,?
SMILES,MITF inh,NOMO-1 viab,Shh pathway inh
Cc1nc(SC2CCCCN(C(=O)c3ccc(Cl)cc3)C2=O)c2c3c(sc2n1)CCCC3 (stereo not given),–,93,–
Cc1c(C)c(C)c(S(=O)(=O)NC(C)(C)C)c(C)c1C,–,–,–
C[C@@H]1CN([C@H](C)CO)C(=O)Cc2cc(NS(=O)(=O)c3ccc(F)cc3)ccc2O[C@@H]1CN(C)Cc1ccc(Cl)c(Cl)c1,–,106,·
CC1(C)C=Cc2c(c(CCO)c3occ(-c4ccc(O)c(O)c4)c(=O)c3c2O)O1,–,–,–
CCOC(=O)c1c(NC(=O)c2ccc(C)c(S(=O)(=O)N3CCCCCC3)c2)sc(C)c1C,–,–,·
O=C(CC1(O)C(=O)N(Cc2ccc(Cl)c(Cl)c2)c2ccccc21)c1ccc2c(c1)OCCO2 (stereo not given),–,–,·
CCN(CC)S(=O)(=O)c1cccc(C(=O)O)c1,–,–,·
C[C@@H]1CN([C@@H](C)CO)C(=O)c2cccc(NC(=O)C3CCCCC3)c2O[C@@H]1CN(C)Cc1ccc(Cl)c(Cl)c1,–,96,–
C[C@H](CO)N1C[C@H](C)[C@H](CN(C)S(C)(=O)=O)Oc2ccc(NS(=O)(=O)c3ccc(Cl)cc3)cc2CC1=O,–,–,–
O=C(CS(=O)c1ccc(C(F)(F)F)cc1[N+](=O)[O-])Oc1ccc(C2CCCCC2)cc1 (stereo not given),–,120.7,·
COc1ccc(/C=N/n2cnnc2)cc1,–,–,·
C[C@H]1CN([C@@H](C)CO)C(=O)c2cc(NC(=O)Nc3ccc(C(F)(F)F)cc3)ccc2O[C@H]1CN(C)Cc1ccncc1,–,102,–
C[C@H](CO)N1C[C@H](C)[C@@H](CN(C)Cc2ccccc2)Oc2c(NC(=O)C3CCCCC3)cccc2C1=O,–,–,–
Nc1nnc(SCc2cccnc2)s1,–,–,·
C[C@H]1CN([C@@H](C)CO)C(=O)c2cccc(NC(=O)Nc3ccc4c(c3)OCO4)c2O[C@H]1CN(C)S(=O)(=O)c1ccc(F)cc1,–,–,101.5
C[C@@H]1CN([C@H](C)CO)C(=O)c2cc(NC(=O)CCCCCC(=O)Nc3ccccc3N)ccc2O[C@H]1CN(C)S(C)(=O)=O,–,?,·
C[C@H](CO)N1C[C@H](C)[C@H](CN(C)S(=O)(=O)c2ccc(Cl)cc2)Oc2c(NC(=O)Nc3ccc4c(c3)OCO4)cccc2C1=O,–,–,110
Cc1cc(Br)ccc1NC(=O)CSc1ncn(-c2ccccc2)n1,–,–,·
Cc1sc2ncnc(SCC(=O)NCc3ccccc3)c2c1C,–,–,·
Cc1ccc(OCC(=O)Nc2ccc3oc(-c4cccc(F)c4)nc3c2)c(C)c1,–,–,·
C[C@@H]1CN([C@H](C)CO)C(=O)Cc2cc(NC(=O)Nc3ccc(F)cc3)ccc2O[C@@H]1CN(C)Cc1ccc(C(=O)Nc2ccccc2N)cc1,–,97.3,·
C[C@@H]1CN([C@@H](C)CO)C(=O)c2cccc(NC(=O)CCCCCC(=O)Nc3ccccc3N)c2O[C@H]1CN(C)Cc1ccc(Cl)c(Cl)c1,–,137.8,·
C[C@H]1CN([C@@H](C)CO)C(=O)Cc2cc(NC(=O)Nc3ccccc3)ccc2O[C@H]1CN(C)Cc1ccc(C(=O)Nc2ccccc2N)cc1,–,139.4,·
CCOC(=S)Nc1ccc(I)cc1,–,–,–
CC(Oc1ccccc1)C(=O)O (stereo not given),–,–,–
COc1ccc(OC)c(NC(=O)CSc2nnc(C)s2)c1,–,–,·

# Source: PubChem BioAssay (Broad Institute)
